# Laboratory results as given in PMC11006913.
# Residue numbers refer to the chain shown, from its start.
# Legend:
# Assay in all cases: PBM; 200 nM protein, PBS
# Settings in all cases: dsDNA, one strand shown
# HOXB6 [1] = target: HOXB6 (Homo sapiens, UniProt P17509 132-218, K202E)
# PROP1 [2] = target: PROP1 (Homo sapiens, UniProt O75360 56-141)
# PROP1 [3] = target: PROP1 (Homo sapiens, UniProt O75360 56-141, R99H)
# PROP1 [4] = target: PROP1 (Homo sapiens, UniProt O75360 56-141, F88S)
# HOXB6 [5] = target: HOXB6 (Homo sapiens, UniProt P17509 132-218)
# Chain of HOXB6 (Homo sapiens, UniProt P17509 132-218) (P17509 132-218): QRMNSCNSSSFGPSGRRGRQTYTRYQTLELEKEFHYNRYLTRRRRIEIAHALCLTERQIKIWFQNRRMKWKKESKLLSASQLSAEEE
# MSX2 [6] = target: MSX2 (Homo sapiens, UniProt P35548 130-214, R199I)
# Chain of MSX2 (Homo sapiens, UniProt P35548 130-214, R199I) (P35548 130-214 R199I): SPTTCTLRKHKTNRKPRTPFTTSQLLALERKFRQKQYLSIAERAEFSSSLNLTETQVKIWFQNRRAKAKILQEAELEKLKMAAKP
# ALX1 [7] = target: ALX1 (Homo sapiens, UniProt Q15699 118-204, L144V)
# Chain of ALX1 (Homo sapiens, UniProt Q15699 118-204, L144V) (Q15699 118-204 L144V): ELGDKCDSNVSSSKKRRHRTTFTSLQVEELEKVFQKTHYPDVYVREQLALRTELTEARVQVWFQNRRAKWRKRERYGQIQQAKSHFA
# ALX3 [8] = target: ALX3 (Homo sapiens, UniProt O95076 139-225, N203Q)
# Chain of ALX3 (Homo sapiens, UniProt O95076 139-225, N203Q) (O95076 139-225 N203Q): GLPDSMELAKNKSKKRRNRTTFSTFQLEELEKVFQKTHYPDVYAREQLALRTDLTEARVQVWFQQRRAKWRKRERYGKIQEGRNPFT
# ALX1 [9] = target: ALX1 (Homo sapiens, UniProt Q15699 118-204, L144R)
# Chain of ALX1 (Homo sapiens, UniProt Q15699 118-204, L144R) (Q15699 118-204 L144R): as the sequence (Q15699 118-204 L144V) above, with V27R counted along it
# MSX2 [10] = target: MSX2 (Homo sapiens, UniProt P35548 130-214)
# Chain of MSX2 (Homo sapiens, UniProt P35548 130-214) (P35548 130-214): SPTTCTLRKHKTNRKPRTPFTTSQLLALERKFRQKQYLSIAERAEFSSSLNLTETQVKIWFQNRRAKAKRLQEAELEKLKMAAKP
# ALX3 [11] = target: ALX3 (Homo sapiens, UniProt O95076 139-225)
# Chain of ALX3 (Homo sapiens, UniProt O95076 139-225) (O95076 139-225): as the sequence (O95076 139-225 N203Q) above, with Q65N counted along it
# ALX3 [12] = target: ALX3 (Homo sapiens, UniProt O95076 139-225, L168Q)
# Chain of ALX3 (Homo sapiens, UniProt O95076 139-225, L168Q) (O95076 139-225 L168Q): as the sequence (O95076 139-225 N203Q) above, with L30Q, Q65N counted along it
# ALX3 [13] = target: ALX3 (Homo sapiens, UniProt O95076 139-225, L168V)
# Chain of ALX3 (Homo sapiens, UniProt O95076 139-225, L168V) (O95076 139-225 L168V): as the sequence (O95076 139-225 N203Q) above, with L30V, Q65N counted along it
# MSX2 [14] = target: MSX2 (Homo sapiens, UniProt P35548 130-214, F161Y)
# Chain of MSX2 (Homo sapiens, UniProt P35548 130-214, F161Y) (P35548 130-214 F161Y): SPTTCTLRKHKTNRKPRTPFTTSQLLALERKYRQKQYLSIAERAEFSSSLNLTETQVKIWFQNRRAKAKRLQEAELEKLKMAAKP
# NKX3-2 [15] = target: NKX3-2 (Homo sapiens, UniProt P78367 192-278, P234S)
# Chain of NKX3-2 (Homo sapiens, UniProt P78367 192-278, P234S) (P78367 192-278 P234S): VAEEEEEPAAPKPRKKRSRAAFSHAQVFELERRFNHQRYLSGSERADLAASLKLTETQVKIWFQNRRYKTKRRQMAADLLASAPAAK
# ALX1 [16] = target: ALX1 (Homo sapiens, UniProt Q15699 118-204)
# Chain of ALX1 (Homo sapiens, UniProt Q15699 118-204) (Q15699 118-204): as the sequence (Q15699 118-204 L144V) above, with V27L counted along it
# ALX3 [17] = target: ALX3 (Homo sapiens, UniProt O95076 139-225, N203S)
# Chain of ALX3 (Homo sapiens, UniProt O95076 139-225, N203S) (O95076 139-225 N203S): as the sequence (O95076 139-225 N203Q) above, with Q65S counted along it
# NKX3-2 [18] = target: NKX3-2 (Homo sapiens, UniProt P78367 192-278)
# Chain of NKX3-2 (Homo sapiens, UniProt P78367 192-278) (P78367 192-278): as the sequence (P78367 192-278 P234S) above, with S43P counted along it
# SIX6 [19] = target: T1, SIX6 (Homo sapiens, UniProt O95475 114-200, L143I)
# T1 sequence: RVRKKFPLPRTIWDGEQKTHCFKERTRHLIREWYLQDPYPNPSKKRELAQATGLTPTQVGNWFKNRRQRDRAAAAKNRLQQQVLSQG
# NKX2-4 [20] = target: T2, NKX2-4 (Homo sapiens, UniProt Q9H2Z4 175-261)
# T2 sequence: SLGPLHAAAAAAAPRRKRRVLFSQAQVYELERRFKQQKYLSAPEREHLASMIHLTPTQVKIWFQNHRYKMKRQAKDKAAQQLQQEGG
# HOXD13 [21] = target: HOXD13 (Homo sapiens, UniProt P35453 263-343, T313R)
# Chain of HOXD13 (Homo sapiens, UniProt P35453 263-343, T313R) (P35453 263-343 T313R): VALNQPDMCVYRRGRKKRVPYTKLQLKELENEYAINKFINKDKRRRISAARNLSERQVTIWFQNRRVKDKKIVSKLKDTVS
# HOXD13 [22] = target: HOXD13 (Homo sapiens, UniProt P35453 263-343)
# Chain of HOXD13 (Homo sapiens, UniProt P35453 263-343) (P35453 263-343): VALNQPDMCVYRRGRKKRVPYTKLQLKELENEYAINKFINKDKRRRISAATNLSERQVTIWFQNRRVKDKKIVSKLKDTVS
# HOXD13 [23] = target: HOXD13 (Homo sapiens, UniProt P35453 263-343, T313A)
# Chain of HOXD13 (Homo sapiens, UniProt P35453 263-343, T313A) (P35453 263-343 T313A): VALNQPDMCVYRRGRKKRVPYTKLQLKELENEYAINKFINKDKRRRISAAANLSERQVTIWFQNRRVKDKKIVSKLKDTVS
# PAX4 = target: T3, PAX4 (Homo sapiens, UniProt O43316 9-242, F177Y)
# T3 sequence: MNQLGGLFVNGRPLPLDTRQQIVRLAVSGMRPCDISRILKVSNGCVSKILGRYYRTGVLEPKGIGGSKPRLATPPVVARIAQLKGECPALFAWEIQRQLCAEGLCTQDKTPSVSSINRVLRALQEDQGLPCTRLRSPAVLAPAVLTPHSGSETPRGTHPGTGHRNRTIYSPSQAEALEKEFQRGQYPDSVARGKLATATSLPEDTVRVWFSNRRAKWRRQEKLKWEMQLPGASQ
# HOXC9 = HOXC9 (Homo sapiens, UniProt P31274 178-260, R222W)
# Chain of HOXC9 (P31274 178-260 R222W): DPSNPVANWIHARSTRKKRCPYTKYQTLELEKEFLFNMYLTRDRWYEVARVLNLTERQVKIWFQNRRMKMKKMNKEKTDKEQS
# HOXA2 [24] = target: HOXA2 (Homo sapiens, UniProt O43364 129-215, R185T)
# Chain of HOXA2 (Homo sapiens, UniProt O43364 129-215, R185T) (O43364 129-215 R185T): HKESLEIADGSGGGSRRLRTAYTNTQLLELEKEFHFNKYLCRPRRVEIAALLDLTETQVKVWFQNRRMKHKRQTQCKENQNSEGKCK
# HOXA2 [25] = target: HOXA2 (Homo sapiens, UniProt O43364 129-215, R185K)
# Chain of HOXA2 (Homo sapiens, UniProt O43364 129-215, R185K) (O43364 129-215 R185K): as the sequence (O43364 129-215 R185T) above, with T57K counted along it
# HOXA2 [26] = target: HOXA2 (Homo sapiens, UniProt O43364 129-215, Y150S)
# Chain of HOXA2 (Homo sapiens, UniProt O43364 129-215, Y150S) (O43364 129-215 Y150S): as the sequence (O43364 129-215 R185T) above, with Y22S, T57R counted along it
# HOXA2 [27] = target: HOXA2 (Homo sapiens, UniProt O43364 129-215)
# Chain of HOXA2 (Homo sapiens, UniProt O43364 129-215) (O43364 129-215): as the sequence (O43364 129-215 R185T) above, with T57R counted along it
# NKX2-4 [28] = target: T4, NKX2-4 (Homo sapiens, UniProt Q9H2Z4 175-261, R246Q)
# T4 sequence: T2 sequence with R72Q
# SIX6 [29] = target: T5, SIX6 (Homo sapiens, UniProt O95475 114-200, L143M)
# T5 sequence: T1 sequence with I30M
# SIX6 [30] = target: T6, SIX6 (Homo sapiens, UniProt O95475 114-200, T139Q)
# T6 sequence: T1 sequence with T26Q, I30L
# NKX2-6 = target: T7, NKX2-6 (Homo sapiens, UniProt A6NCS4 118-204, R150C)
# T7 sequence: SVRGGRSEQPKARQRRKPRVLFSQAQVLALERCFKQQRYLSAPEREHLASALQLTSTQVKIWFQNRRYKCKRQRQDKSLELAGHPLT
# Chain of HOXB6 (Homo sapiens, UniProt P17509 132-218, K202E) (P17509 132-218 K202E): as the sequence (P17509 132-218) above, with K71E counted along it
# Chain of PROP1 (Homo sapiens, UniProt O75360 56-141, R99H) (O75360 56-141 R99H): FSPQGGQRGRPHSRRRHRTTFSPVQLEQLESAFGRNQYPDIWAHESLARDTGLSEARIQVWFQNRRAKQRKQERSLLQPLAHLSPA
# Chain of PROP1 (Homo sapiens, UniProt O75360 56-141) (O75360 56-141): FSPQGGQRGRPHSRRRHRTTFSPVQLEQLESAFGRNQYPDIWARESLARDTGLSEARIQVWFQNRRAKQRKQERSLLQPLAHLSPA
# Chain of PROP1 (Homo sapiens, UniProt O75360 56-141, F88S) (O75360 56-141 F88S): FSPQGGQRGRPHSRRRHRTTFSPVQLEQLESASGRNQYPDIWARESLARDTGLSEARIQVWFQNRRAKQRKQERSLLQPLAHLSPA
sequence,measurement,setting,value
CCACGCTC,binding signal,HOXB6 [1],"8.98 upbm affinity estimate (log intensity, higher = more binding, comparable within an allelic series)"
same,binding signal,PROP1 [2],"6.83 upbm affinity estimate (log intensity, higher = more binding, comparable within an allelic series)"
same,binding signal,PROP1 [3],"6.88 upbm affinity estimate (log intensity, higher = more binding, comparable within an allelic series)"
same,binding signal,PROP1 [4],"6.58 upbm affinity estimate (log intensity, higher = more binding, comparable within an allelic series)"
same,binding signal,HOXB6 [5],"9.03 upbm affinity estimate (log intensity, higher = more binding, comparable within an allelic series)"
CGGATCCG,binding signal,HOXB6 [1],"9.01 upbm affinity estimate (log intensity, higher = more binding, comparable within an allelic series)"
same,binding signal,MSX2 [6],"9.47 upbm affinity estimate (log intensity, higher = more binding, comparable within an allelic series)"
same,binding signal,ALX1 [7],"6.32 upbm affinity estimate (log intensity, higher = more binding, comparable within an allelic series)"
same,binding signal,ALX3 [8],"7.82 upbm affinity estimate (log intensity, higher = more binding, comparable within an allelic series)"
same,binding signal,ALX1 [9],"6.18 upbm affinity estimate (log intensity, higher = more binding, comparable within an allelic series)"
same,binding signal,MSX2 [10],"9.48 upbm affinity estimate (log intensity, higher = more binding, comparable within an allelic series)"
same,binding signal,ALX3 [11],"7.83 upbm affinity estimate (log intensity, higher = more binding, comparable within an allelic series)"
same,binding signal,ALX3 [12],"7.82 upbm affinity estimate (log intensity, higher = more binding, comparable within an allelic series)"
same,binding signal,ALX3 [13],"7.74 upbm affinity estimate (log intensity, higher = more binding, comparable within an allelic series)"
same,binding signal,MSX2 [14],"9.45 upbm affinity estimate (log intensity, higher = more binding, comparable within an allelic series)"
same,binding signal,NKX3-2 [15],"10.3 upbm affinity estimate (log intensity, higher = more binding, comparable within an allelic series)"
same,binding signal,ALX1 [16],"6.2 upbm affinity estimate (log intensity, higher = more binding, comparable within an allelic series)"
same,binding signal,ALX3 [17],"7.82 upbm affinity estimate (log intensity, higher = more binding, comparable within an allelic series)"
same,binding signal,HOXB6 [5],"8.86 upbm affinity estimate (log intensity, higher = more binding, comparable within an allelic series)"
same,binding signal,NKX3-2 [18],"10.3 upbm affinity estimate (log intensity, higher = more binding, comparable within an allelic series)"
ATCATGAT,binding signal,SIX6 [19],"10.4 upbm affinity estimate (log intensity, higher = more binding, comparable within an allelic series)"
ATAATACC,binding signal,SIX6 [19],"10.4 upbm affinity estimate (log intensity, higher = more binding, comparable within an allelic series)"
AGTGCGTG,binding signal,NKX2-4 [20],"11.3 upbm affinity estimate (log intensity, higher = more binding, comparable within an allelic series)"
AGGCGCTC,binding signal,HOXB6 [1],"9.06 upbm affinity estimate (log intensity, higher = more binding, comparable within an allelic series)"
same,binding signal,ALX1 [7],"6.32 upbm affinity estimate (log intensity, higher = more binding, comparable within an allelic series)"
same,binding signal,ALX1 [9],"6.29 upbm affinity estimate (log intensity, higher = more binding, comparable within an allelic series)"
same,binding signal,NKX3-2 [15],"10.5 upbm affinity estimate (log intensity, higher = more binding, comparable within an allelic series)"
same,binding signal,ALX1 [16],"6.17 upbm affinity estimate (log intensity, higher = more binding, comparable within an allelic series)"
same,binding signal,HOXB6 [5],"8.87 upbm affinity estimate (log intensity, higher = more binding, comparable within an allelic series)"
same,binding signal,NKX3-2 [18],"10.6 upbm affinity estimate (log intensity, higher = more binding, comparable within an allelic series)"
GGCCTCCC,binding signal,HOXB6 [1],"8.93 upbm affinity estimate (log intensity, higher = more binding, comparable within an allelic series)"
same,binding signal,HOXD13 [21],"9.37 upbm affinity estimate (log intensity, higher = more binding, comparable within an allelic series)"
same,binding signal,HOXD13 [22],"9.63 upbm affinity estimate (log intensity, higher = more binding, comparable within an allelic series)"
same,binding signal,HOXD13 [23],"9.7 upbm affinity estimate (log intensity, higher = more binding, comparable within an allelic series)"
same,binding signal,HOXB6 [5],"9.02 upbm affinity estimate (log intensity, higher = more binding, comparable within an allelic series)"
AATTTAAT,binding signal,HOXB6 [1],"9.98 upbm affinity estimate (log intensity, higher = more binding, comparable within an allelic series)"
same,binding signal,HOXD13 [21],"10.4 upbm affinity estimate (log intensity, higher = more binding, comparable within an allelic series)"
same,binding signal,HOXD13 [22],"11.5 upbm affinity estimate (log intensity, higher = more binding, comparable within an allelic series)"
same,binding signal,PAX4,"10.9 upbm affinity estimate (log intensity, higher = more binding, comparable within an allelic series)"
same,binding signal,PROP1 [2],"11.2 upbm affinity estimate (log intensity, higher = more binding, comparable within an allelic series)"
same,binding signal,PROP1 [3],"10.7 upbm affinity estimate (log intensity, higher = more binding, comparable within an allelic series)"
same,binding signal,HOXD13 [23],"11.3 upbm affinity estimate (log intensity, higher = more binding, comparable within an allelic series)"
same,binding signal,HOXC9,"11.1 upbm affinity estimate (log intensity, higher = more binding, comparable within an allelic series)"
same,binding signal,PROP1 [4],"7.76 upbm affinity estimate (log intensity, higher = more binding, comparable within an allelic series)"
CACCCGGG,binding signal,HOXB6 [1],"9.01 upbm affinity estimate (log intensity, higher = more binding, comparable within an allelic series)"
same,binding signal,HOXA2 [24],"7.01 upbm affinity estimate (log intensity, higher = more binding, comparable within an allelic series)"
same,binding signal,HOXA2 [25],"10.3 upbm affinity estimate (log intensity, higher = more binding, comparable within an allelic series)"
same,binding signal,HOXA2 [26],"10.5 upbm affinity estimate (log intensity, higher = more binding, comparable within an allelic series)"
same,binding signal,HOXA2 [27],"7.11 upbm affinity estimate (log intensity, higher = more binding, comparable within an allelic series)"
same,binding signal,HOXB6 [5],"8.87 upbm affinity estimate (log intensity, higher = more binding, comparable within an allelic series)"
AGTGCAGA,binding signal,NKX2-4 [20],"11.4 upbm affinity estimate (log intensity, higher = more binding, comparable within an allelic series)"
same,binding signal,NKX2-4 [28],"11.7 upbm affinity estimate (log intensity, higher = more binding, comparable within an allelic series)"
ATAAAAGC,binding signal,HOXB6 [1],"9.53 upbm affinity estimate (log intensity, higher = more binding, comparable within an allelic series)"
same,binding signal,MSX2 [10],"10.9 upbm affinity estimate (log intensity, higher = more binding, comparable within an allelic series)"
same,binding signal,MSX2 [14],"10.8 upbm affinity estimate (log intensity, higher = more binding, comparable within an allelic series)"
same,binding signal,HOXB6 [5],"10.3 upbm affinity estimate (log intensity, higher = more binding, comparable within an allelic series)"
GATACATC,binding signal,SIX6 [19],"10.4 upbm affinity estimate (log intensity, higher = more binding, comparable within an allelic series)"
GGCGTGGA,binding signal,HOXB6 [1],"9.09 upbm affinity estimate (log intensity, higher = more binding, comparable within an allelic series)"
same,binding signal,HOXB6 [5],"9.03 upbm affinity estimate (log intensity, higher = more binding, comparable within an allelic series)"
CTCGTGCC,binding signal,HOXB6 [1],"9.04 upbm affinity estimate (log intensity, higher = more binding, comparable within an allelic series)"
same,binding signal,ALX1 [7],"6.52 upbm affinity estimate (log intensity, higher = more binding, comparable within an allelic series)"
same,binding signal,ALX1 [9],"6.32 upbm affinity estimate (log intensity, higher = more binding, comparable within an allelic series)"
same,binding signal,ALX1 [16],"6.36 upbm affinity estimate (log intensity, higher = more binding, comparable within an allelic series)"
same,binding signal,HOXB6 [5],"8.84 upbm affinity estimate (log intensity, higher = more binding, comparable within an allelic series)"
CCCTCCGA,binding signal,HOXB6 [1],"9.02 upbm affinity estimate (log intensity, higher = more binding, comparable within an allelic series)"
same,binding signal,HOXB6 [5],"8.91 upbm affinity estimate (log intensity, higher = more binding, comparable within an allelic series)"
ATAGATAC,binding signal,SIX6 [29],"10.9 upbm affinity estimate (log intensity, higher = more binding, comparable within an allelic series)"
same,binding signal,SIX6 [30],"11.1 upbm affinity estimate (log intensity, higher = more binding, comparable within an allelic series)"
AACTACTT,binding signal,HOXB6 [1],"9.54 upbm affinity estimate (log intensity, higher = more binding, comparable within an allelic series)"
same,binding signal,NKX2-6,"11.2 upbm affinity estimate (log intensity, higher = more binding, comparable within an allelic series)"
same,binding signal,HOXB6 [5],"10.1 upbm affinity estimate (log intensity, higher = more binding, comparable within an allelic series)"
